Assay outcomes: PubChem BioAssay, National Center for Advancing Translational Sciences (NCATS)
D3 ag – qHTS of D3 Dopamine Receptor Agonist: qHTS; max activation, %; AID 652048, 2013; actives 0.58% (n = 410,000); D3R DiscoveRx beta-arrestin cells, luminescence, 90 min; D(3) dopamine receptor (Homo sapiens), P35462; in the data active = max activation above about 30%; note: 0% is about no effect
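Cells at 1500/well, incubated overnight, then treated with pinned compounds (dopamine as control) for 90 min at 37 degrees C. DiscoveRx reagent added for 30 - 60 minutes at room temperature; luminescence read.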
TRPML1 ag – qHTS for Agonists of the Human Mucolipin Transient Receptor Potential 1 (TRPML1); Mucolipin-1 (Homo sapiens), Q9GZU1; TRPML1-expressing cells, Ca2+ dye fluorescence, FDSS; activation, % (no concentration beside the values); actives 0.12% (n = 410,000); AID 624414, 2012; in the data active = activation above about 50%; inconclusive = mostly about 30% to 49%; note: 0% is about no effect
Target sequence (Q9GZU1 whole entry, looked up): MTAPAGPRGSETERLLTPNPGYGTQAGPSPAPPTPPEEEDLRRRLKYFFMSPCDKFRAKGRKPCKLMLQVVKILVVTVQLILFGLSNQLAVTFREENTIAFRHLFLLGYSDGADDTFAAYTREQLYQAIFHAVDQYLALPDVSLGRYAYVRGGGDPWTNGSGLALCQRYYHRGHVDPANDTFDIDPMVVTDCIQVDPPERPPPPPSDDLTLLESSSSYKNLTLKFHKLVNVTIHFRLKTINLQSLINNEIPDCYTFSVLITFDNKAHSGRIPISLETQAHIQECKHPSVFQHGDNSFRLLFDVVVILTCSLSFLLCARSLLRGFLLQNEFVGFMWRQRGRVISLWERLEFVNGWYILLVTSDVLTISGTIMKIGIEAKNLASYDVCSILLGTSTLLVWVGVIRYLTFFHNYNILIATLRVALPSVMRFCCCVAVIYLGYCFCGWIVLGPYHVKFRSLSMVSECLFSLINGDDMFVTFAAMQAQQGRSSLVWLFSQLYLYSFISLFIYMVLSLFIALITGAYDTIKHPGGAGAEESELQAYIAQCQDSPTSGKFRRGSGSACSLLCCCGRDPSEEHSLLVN
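Kinetic FDSS Ca2+ read in Tet-induced TRPML1-DL cells (ABD Ca8 dye plus quencher, 45-90 min RT loading): baseline, then compound, then 110 s agonist window; EC80 agonist 54-4 at 4uM final added afterwards for a 110 s antagonist window.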
TRPML1 inh – qHTS for Inhibitors of the Human Mucolipin Transient Receptor Potential 1 (TRPML1); TRPML1-inducible cells, Ca2+ dye fluorescence, FDSS; hits give low values; inhibition of EC80 agonist-evoked calcium signal; activity change, negative = inhibition, % (test concentration not listed); actives 0.02% (n = 390,000); Mucolipin-1 (Homo sapiens), Q9GZU1; in the data active = activity change below about -50%; inconclusive = between about -30% and that limit;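 note: stimulus is agonist 54-4 at its EC80 concentration; % is set by controls: 0 for no effect and ±100 for the full control effect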
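Calcium fluorescence in TRPML1-DL cells induced overnight with Tet: a 110 s read after compound pin addition, then a 110 s antagonist read after challenge with 54-4 at 4 uM final (EC80).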
D3 antag – qHTS of D3 Dopamine Receptor Antagonist: qHTS | actives 2.5% (n = 360,000) | max response, negative = inhibition, % | AID 652054, 2013 | D3R cells, DiscoveRx beta-arrestin luminescence, antagonist mode; hits give low values | D(3) dopamine receptor (Homo sapiens), P35462; in the data active = max response below about -50%; inconclusive = no clear call, values can overlap the other calls; note: % is set by controls: 0 for no effect and ±100 for the full control effect
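Cells expressing the human receptor were seeded at 1500 cells/well, incubated overnight at 37 degrees C in 5% CO2, then exposed to library compounds with dopamine controls for 90 minutes at 37 degrees C before luminescent detection.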
An asterisk follows results filed as active; ! = not active in a repeat. The list is not random: actives were taken first. Their share in the collection is about 2.9%.

COc1ccc(C2=CC3=C(Br)C(=O)C(C)(OC(=O)c4cccs4)C(=O)C3=CO2)cc1 (stereo not given) was read as D3 ag 10.3, TRPML1 ag 0.2, TRPML1 inh 53.8 and D3 antag -54.6*.
`N#Cc1ccc(S(=O)(=O)N2CCN(c3nc(-c4ccccc4)nc4ccccc34)CC2)cc1` gave TRPML1 ag 0.1.
COc1ccc(CCNC(=O)C(=O)NCC(c2ccco2)S(=O)(=O)c2ccccc2)cc1OC (stereo not given) was read as D3 ag -20.1, TRPML1 ag 1.1 and TRPML1 inh 8.8.
For CCN(CC)c1ccc(C(=O)O)cc1 the results were D3 ag 1.4, TRPML1 ag 0.3, TRPML1 inh -15.3 and D3 antag 7.9.
`COc1ccc(N2CCN(C(c3ccccc3)c3nnnn3C(C)(C)C)CC2)cc1` (stereo not given) gave D3 ag 5.9, TRPML1 ag 1.8 and D3 antag -10.7.
For CN(C)c1ccc(CNC(=O)c2ccc3nc(Cc4ccccc4)oc3c2)cc1 the results were D3 ag -6.2, TRPML1 ag 1.0 and TRPML1 inh -17.8.
`COC(=O)c1ccc(NC(=O)CC2Nc3cc(C)c(C)cc3NC2=O)cc1` (stereo not given) gave D3 ag -1.0, TRPML1 ag 0.4 and TRPML1 inh -28.9.
`CCN1C/C(=C/c2ccc(OC)c(O)c2)C(=O)/C(=C/c2ccc(OC)c(O)c2)C1` gave D3 ag 2.0, TRPML1 ag 2.8, TRPML1 inh -15.8 and D3 antag inconclusive.
O=C(C[n+]1cccc(Cl)c1)c1ccc(F)cc1 was read as TRPML1 ag 0.1.
Screening Cc1ccc(-c2csc(NC(=O)C3CC(=O)N(c4ccc5c(c4)OCCO5)C3)n2)o1 (stereo not given) returned TRPML1 ag 1.4.
Screening Cc1cccc(Cn2cnc3c(cnn3C(C)(C)C)c2=O)c1 returned TRPML1 ag 1.4 and TRPML1 inh 8.0.
`O=c1nc2ccccc2c2n1CC(CN1CCN(c3ccccc3F)CC1)N2` (stereo not given) gave D3 ag -16.4, TRPML1 ag -1.5, TRPML1 inh 8.8 and D3 antag -68.6*.
Screening COc1ccc(NC(=O)N2CCCC(c3ccccc3)C2)cc1 (stereo not given) returned D3 ag 32.8*, TRPML1 ag 3.3, TRPML1 inh 6.0 and D3 antag 4.1.
Cc1ccc(C(=O)/C=C/Nc2ccccc2C(N)=O)cc1 was read as D3 ag -1.5, TRPML1 ag 0.3, TRPML1 inh -5.1 and D3 antag -80.3*.
`COc1cccc(C(=O)COc2cccc(NC(=O)c3cccc([N+](=O)[O-])c3)c2)c1` gave D3 ag 13.8, TRPML1 ag 0.5, TRPML1 inh 23.2 and D3 antag -51.1*.
`COc1ccc(CNC(=O)CCc2c(C)c3ccc(OC)c(C)c3oc2=O)cc1OC` gave D3 ag 6.8, TRPML1 ag -1.2 and TRPML1 inh -13.9.
O=[N+]([O-])c1ccc(O)c(/C=N/Nc2ccccn2)c1 was read as D3 ag -11.9, TRPML1 ag 3.8, TRPML1 inh -1.7 and D3 antag -69.7*.
CCc1ccc(C(=O)/C=C2\Sc3ccccc3NC2=O)cc1 was read as D3 ag -10.4, TRPML1 ag 3.0, TRPML1 inh 4.3 and D3 antag -147.0*.
Screening CCCCNCCOCCOc1ccc(F)cc1 returned D3 ag -21.3, TRPML1 ag -0.4, TRPML1 inh 38.0 and D3 antag -53.8*.
`CCc1nnc(NS(=O)(=O)c2ccc(NC(=S)NC(=O)/C=C/c3ccccc3)cc2)s1` gave D3 ag -7.9, TRPML1 ag -0.6, TRPML1 inh -12.7 and D3 antag -67.9*.
`CC(=O)c1cccc(NC(=O)CSCc2ccccc2)c1` gave D3 ag -8.4, TRPML1 ag 0.1, TRPML1 inh -1.8 and D3 antag -78.7*.
`COc1ccc(CC2=CC(=O)c3ccccc3C2=O)cc1` gave D3 ag -17.6 and D3 antag -55.6*.
Screening Cc1ccc(C(=O)Nc2c(-c3ccc(Cl)cc3)[nH][nH]c2=O)cc1 returned D3 ag -11.5, TRPML1 ag -0.5 and D3 antag -69.9*.
For Cc1ccc(C(=O)c2coc3ccc(OCC(=O)O)cc23)cc1 the results were D3 ag -5.1, TRPML1 ag -0.5, TRPML1 inh 17.3 and D3 antag -61.0*.
For CC1=NN(c2ccccc2)C(=O)C1N=Nc1ccc(N)cc1 (stereo not given) the results were D3 ag -14.5, TRPML1 ag -1.4, TRPML1 inh 8.1 and D3 antag -59.7*.
`CCN(CC)c1ccc2cc(-c3nc4ccccc4[nH]3)c(=O)oc2c1` gave D3 ag 8.3, TRPML1 ag 96.6*, TRPML1 inh inconclusive and D3 antag 18.7.
Cc1ccc2nc(COc3ccccc3NC(=O)c3ccc(F)cc3)cc(=O)n2c1 was read as D3 ag 1.1, TRPML1 ag 0.3 and TRPML1 inh 35.8.
Nc1ccc(N2CCN(c3cccc(Cl)c3)CC2)cc1 was read as D3 ag 2.5, TRPML1 ag -0.5, TRPML1 inh -1.2 and D3 antag -4.2.
`O=S(=O)(c1ccc(Cl)cc1)N1CCCCCC1` gave D3 ag 1.2, TRPML1 ag 1.2, TRPML1 inh 53.4 and D3 antag -9.5.
For CCCCN(C)C(=O)C1CCN(Cc2ccc(OCc3ccccc3)cc2)CC1 the results were D3 ag -13.9, TRPML1 ag -0.2, TRPML1 inh 18.8 and D3 antag -67.9*.
COc1ccc(OC)c(C2C(C(=O)c3cccs3)=C(O)C(=O)N2c2cc(C)on2)c1 (stereo not given) was read as D3 ag 3.7, TRPML1 ag -0.3, TRPML1 inh 21.2 and D3 antag -68.8*.
CN(C)CCNc1nc2c(c(=O)[nH]c(=O)n2C)n1CCCc1ccccc1 was read as D3 ag 5.1, TRPML1 ag -0.5, TRPML1 inh 23.5 and D3 antag -76.1*.
For O=C1C(Cl)=C(N2CCOCC2)C(=O)N1CCc1ccccc1 the results were D3 ag 2.2, TRPML1 ag -0.2, TRPML1 inh 8.9 and D3 antag -28.1.
For O=C(c1nc2ccccn2c1CNCC1OCCc2ccccc21)N1CCOCC1 (stereo not given) the results were D3 ag -9.9, TRPML1 ag 1.1, TRPML1 inh 1.2 and D3 antag -26.3.
CCS(=O)(=O)NCCc1sc2nc(-c3ccc(OC)cc3)nn2c1C was read as D3 ag 4.0, TRPML1 ag 1.0 and TRPML1 inh 10.2.
